Data published in PubChem BioAssay (EPA / NIEHS).
Calls of active or inactive are those of the source. The calls were made as follows: active = hit-call score of the fitted dose curve at least 0.9, where 1 is the maximum; inactive = score below 0.9.

Experiment: APR_HepG2_MitoMass_1hr: Apredica 1-hour HepG2 Assay for Mitochondrial Mass (AID 2282674)
Conditions: high-content imaging, actives raise or lower the signal
Description: APR_HepG2_1hr is a cell-based, multiplexed-readout assay that uses HepG2, a human liver cell line, with measurements taken at 1 hour after chemical dosing in a 384-well plate.APR_HepG2_MitoMass_1hr is one of 10 assay component(s) measured or calculated from the APR_HepG2_1hr assay. It is designed to make measurements of cell phenotype, a form of morphology reporter, as detected with fluorescence intensity signals by HCS Fluorescent Imaging technology.Data from the assay component APR_HepG2_MitoMass_1hr was analyzed into 1 assay endpoint. This assay endpoint, APR_HepG2_MitoMass_1hr, was analyzed with bidirectional fitting relative to DMSO as the negative control and baseline of activity. Using a type of morphology reporter, gain or loss-of-signal activity can be used to understand changes in the signaling. Furthermore, this assay endpoint can be referred to as a primary readout, because this assay has produced multiple assay endpoints where this one serves a signaling function. To generalize the intended target to other relatable targets, this assay endpoint is annotated to the cell morphology intended target family, where the subfamily is organelle conformation.
Cells were treated with dimethyl sulfoxide (DMSO) as a solvent control at a final concentration of 0.5% v/v or with compounds in DMSO with a resulting final DMSO concentration of 0.5% v/v. Compound treatment was done at concentrations of 0.39, 0.78, 1.56, 3.12, 6.24, 12.5, 25, 50, 100, and 200 uM in duplicate on each plate. Cells were treated with compounds for 1, 24, or 72 hr. Carbonyl […] m-chloro-phenylhydrazone (CCCP) and taxol were used as positive controls for mitochondrial function and cytoskeletal stability, respectively; DMSO served as the negative control for this experiment. Cells were fixed by the direct addition of 50 uL formaldehyde in Hank's Balanced Salt Solution (HBSS) to a final concentration of 3.7%. After incubation in the fixation medium for 30 min at room temperature (293-298 K), cells were rinsed twice with HBSS and treated with cell permeabilization buffer (16 uL of 0.5% Triton X-100) for 10 min at room temperature (293-298 K) before labeling. For mitochondrial membrane potential and mitochondrial measurements, pre-fixed cells were incubated with 50 uL of MitoTracker Red CMXRos (Invitrogen) at a concentration of 250 nM for 30 min before fixation. In the remaining cases, post-fixed cells were labeled by incubation with a multiplexed mixture of primary antibodies in HBSS for 60 min at room temperature (293-298 K) to detect immunoreactivity of c-Jun (1:500), phospho-histone H3 (1:100), phospho-histone H2A.x (1:200), p53 (1:400), alpha-tubulin (1:200) and Hoechst 33342 (2 ug/mL). Cells were labeled for multiplexed imaging on two separate plates: a) Hoechst 33342, MitoTracker Red, phospho-histone H3, and alpha-tubulin, and b) Hoechst 33342, phospho-histone H2A.x, and c-Jun. A final rinse with HBSS (50 uL) was performed before analysis. The primary and secondary antibodies for the proteins were phospho-histone H3 (rabbit anti-phospho-histone H3 and FITC-donkey anti-rabbit IgG), phospho-histone H2A.x (mouse anti-phospho-histone H2A.x and FITC-donkey anti-mouse IgG), c-Jun (rabbit anti-phospho-c-Jun and Cy3-donkey anti-rabbit IgG), p53 (sheep anti-p53 and Cy5-donkey anti-sheep IgG), alpha-tubulin (mouse anti-alpha-tubulin and Cy5-donkey anti-mouse IgG). These antibodies are available as the CellCiphr HepG2 assay kit (Millipore).Digital images of each well were captured using a Cellomics ArrayScan VTI (Thermo Scientific Cellomics) (0.8 NA objective, 0.63x optical coupler, and XF-93 filter set) at 20x magnification. The images were acquired using the autofocus feature of the ArrayScan instrument, which entails the following steps. First, the camera focuses on channel 1 (Hoechst 33342), where nuclei are identified. Second, a Z offset of 1 um is used for capturing mitochondria (MitoTracker Red). Third, a Z offset of -2 um is used for capturing the cytoskeleton (tubulin). […]

Row | SMILES | outcome | AC50
1 | C#CCN1C(=O)COc2cc(F)c(N3C(=O)C4=C(CCCC4)C3=O)cc21 | inactive | –
2 | Oc1cc(Cl)ccc1Oc1ccc(Cl)cc1Cl | – | 170 µM (active)
3 | CN1CSC(=S)N(C)C1 | inactive | –
4 | CNC(=O)/C=C(\C)OP(=O)(OC)OC | inactive | –
5 | Oc1ccc(Cl)cc1Cc1ccccc1 | inactive | –
6 | O=C(Nc1ccccc1)Nc1cnns1 | inactive | –
7 | [2H]C1([2H])[n+]2ccccc2-c2cccc[n+]2C1([2H])[2H] | inactive | –
8 | N#Cc1c(Cl)c(Cl)c(Cl)c(C#N)c1Cl | – | 5.34 µM (active)
9 | CCOCN(C(=O)CCl)c1c(C)cccc1CC | inactive | –
10 | COP(=S)(OC)Oc1ccc(SC)c(C)c1 | inactive | –
11 | CCOC1Oc2ccc(OS(C)(=O)=O)cc2C1(C)C (stereo not given) | inactive | –
12 | CC(C)N(C(=O)COc1nnc(C(F)(F)F)s1)c1ccc(F)cc1 | inactive | –
13 | CCCN(CCOc1c(Cl)cc(Cl)cc1Cl)C(=O)n1ccnc1 | inactive | –
14 | CCS(=O)(=O)c1cccnc1S(=O)(=O)NC(=O)Nc1nc(OC)cc(OC)n1 | inactive | –
15 | COC(=O)c1ccccc1CS(=O)(=O)NC(=O)Nc1nc(OC)cc(OC)n1 | inactive | –
16 | CNC(=O)CSP(=S)(OC)OC | inactive | –
17 | CCC(C)Nc1c([N+](=O)[O-])cc(C(C)(C)C)cc1[N+](=O)[O-] (stereo not given) | inactive | –
18 | COP(=O)(OC)OC=C(Cl)Cl | inactive | –
19 | O=C(O)COc1ccc(Cl)cc1Cl | inactive | –
20 | COc1nn(CSP(=S)(OC)OC)c(=O)s1 | inactive | –

Row | SMILES | outcome | AC50
21 | O=C(O)CCCOc1ccc(Cl)cc1Cl | inactive | –
22 | O=S1OCC2C(CO1)C1(Cl)C(Cl)=C(Cl)C2(Cl)C1(Cl)Cl (stereo not given) | inactive | –
23 | COC(=O)c1ccccc1S(=O)(=O)NC(=O)N(C)c1nc(C)nc(OC)n1 | inactive | –
24 | CNC(=O)Oc1ccccc1OC(C)C | inactive | –
25 | CCCN(CCC)c1c([N+](=O)[O-])cc(C(F)(F)F)cc1[N+](=O)[O-] | inactive | –
26 | CNC(=O)Oc1cccc(N=CN(C)C)c1 | inactive | –
27 | CC(C)OC(=O)Nc1cccc(Cl)c1 | inactive | –
28 | CC1(c2ccc(Oc3ccccc3)cc2)OC(=O)N(Nc2ccccc2)C1=O (stereo not given) | inactive | –
29 | COC(=O)c1ccccc1S(=O)(=O)NC(=O)Nc1nc(C)nc(OC)n1 | inactive | –
30 | O=[N+]([O-])c1c(Cl)c(Cl)c(Cl)c(Cl)c1Cl | inactive | –
31 | O=[N+]([O-])/N=C1\NCCN1Cc1ccc(Cl)nc1 | inactive | –
32 | O=C(O)C(F)(F)C(F)(F)C(F)(F)C(F)(F)C(F)(F)C(F)(F)C(F)(F)F | inactive | –
33 | COP(=S)(OC)Oc1ccc([N+](=O)[O-])cc1 | inactive | –
34 | O=S(=O)(O)C(F)(F)C(F)(F)C(F)(F)C(F)(F)C(F)(F)C(F)(F)C(F)(F)C(F)(F)F | inactive | –
35 | Cc1[nH]c(=O)n(C(C)(C)C)c(=O)c1Cl | inactive | –
36 | Cc1cc(C)nc(NC(=O)NS(=O)(=O)c2ccccc2C(=O)OC2COC2)n1 | inactive | –
37 | CCc1ccc(C(=O)NN(C(=O)c2cc(C)cc(C)c2)C(C)(C)C)cc1 | inactive | –
38 | CC1(C)C(C=C(Cl)Cl)C1C(=O)OC(C#N)c1ccc(F)c(Oc2ccccc2)c1 (stereo not given) | inactive | –
39 | N#CN | inactive | –
40 | OCCOc1ccccc1 | inactive | –
